GRIN3A LBD mod: modulates the human NR3A ligand-binding domain | NR3A LBD differential scanning fluorimetry, Tm shift; 0% = protein alone, 100% = glycine-bound protein | AID 1259313 | 340,000 compounds, 2.5% hits | Tm shift relative to glycine control, % at 25 µM;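 active means melting temperature shift of at least 10% of the positive control shift, at one fixed dose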
ZTA counter: ZTA (EBV) inhibition in EBNA-1 counter-screen; P03206; ZTA-DNA binding, fluorescence polarization; inhibition, % at 11 µM; 320,000 compounds, 0.15% hits; in the data active means inhibition above about 33%
Target sequence (P03206 whole entry, looked up): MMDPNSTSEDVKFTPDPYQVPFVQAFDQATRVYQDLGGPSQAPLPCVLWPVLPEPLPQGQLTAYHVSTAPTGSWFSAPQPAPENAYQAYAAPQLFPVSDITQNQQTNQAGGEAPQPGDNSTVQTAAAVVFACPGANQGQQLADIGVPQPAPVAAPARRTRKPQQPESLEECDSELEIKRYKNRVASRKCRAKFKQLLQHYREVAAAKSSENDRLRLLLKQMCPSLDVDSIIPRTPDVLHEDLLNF
TPT1 inh: C. albicans TPT1 enzyme inhibition | inhibition, % at 5 µM | 300,000 compounds, 0.81% hits | recombinant caTPT1, FP RNA substrate dephosphorylation | AID 1962;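 active means inhibition above the mean of all tested compounds plus 3 SD, set per screening campaign, cut at about 24% in these data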;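 further: plate controls were DMSO alone for no effect and ferristatin control at 100 nM for full effect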
EBNA-1 inh: blocks EBNA-1 binding to DNA. EBNA-1 DNA binding, fluorescence polarization. inhibition, % at 14.8 µM. 300,000 compounds, 0.34% hits. AID 1950; in the data active means inhibition above about 28%
dFosB act: activators of mouse delta FosB homodimer; P13346; purified delta FosB, TAMRA-CDK5 oligo fluorescence polarization; percent of positive-control signal above neutral wells; activation, % at 25 µM; 340,000 compounds, 0.99% hits; AID 493131;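 active means mean activation above about 17%, with every replicate also reaching it, limit read from the data, passing the limit was not always enough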
Rpn11 inh: Rpn11 (human) deubiquitinase inhibition; O00487; human 26S proteasome, Ub4-pepOG fluorescence polarization; 20S core pre-blocked with epoxomicin; inhibition, % at 20 µM; 360,000 compounds, 0.59% hits; AID 588493;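 active means inhibition at 20 µM, scaled to each plate's controls, above about 33%, limit read from the data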
Target sequence (O00487 whole entry, looked up): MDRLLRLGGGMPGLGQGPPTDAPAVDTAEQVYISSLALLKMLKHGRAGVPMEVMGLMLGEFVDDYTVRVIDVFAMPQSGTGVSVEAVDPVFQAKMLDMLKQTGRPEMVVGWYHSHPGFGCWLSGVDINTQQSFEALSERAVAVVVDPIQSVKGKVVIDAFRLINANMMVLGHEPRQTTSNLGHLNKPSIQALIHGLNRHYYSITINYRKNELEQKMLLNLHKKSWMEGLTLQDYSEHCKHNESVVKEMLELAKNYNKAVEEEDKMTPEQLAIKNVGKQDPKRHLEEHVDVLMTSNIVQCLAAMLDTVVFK
* hit, by the source's call; ? = inconclusive; · = no result given. Most compounds without a hit are left out; they make up all but 4.5% or so of the library.

SMILES	GRIN3A LBD mod	ZTA counter	TPT1 inh	EBNA-1 inh	dFosB act	Rpn11 inh
COc1ccc(C2CC(c3ccccc3)=NN2c2ccc(C(N)=O)cc2)cc1 (stereo unspecified)	-4	10	0	1	-8	9
O=C(CN1c2ccccc2Sc2ccccc21)NNC(=S)Nc1ccc(Cl)cc1Cl	21*	-15	-7	5	-3	-3
COc1ccc2nc(Nc3nc(CSc4nc5ccccc5s4)cc(=O)[nH]3)nc(C)c2c1	·	-4	-3	4	·	·
COC(=O)c1cc(C(=O)OCC(=O)NC2CCCC2)cc([N+](=O)[O-])c1	0	5	-4	1	0	-1
CC(C)(C)c1ccc(C(=O)N2CCC2(C)C(=O)NCc2cccs2)cc1 (stereo unspecified)	·	·	·	·	·	5
C=CCn1c(C)cc(C(=O)COC(=O)CNC(=O)c2ccccc2)c1C	13*	7	1	-5	-4	-3
COc1cccc(/C=N/Nc2snc(SC)c2C#N)c1O	30*	-5	3	5	-3	3
Cc1cc(C)cc(NC(=O)CCNS(=O)(=O)c2cc(Br)cnc2N)c1	12*	8	-4	7	-1	-6
O=C(CSc1ccc(F)cc1)Nc1cccc(S(=O)(=O)N2CCOCC2)c1	-2	·	·	·	-2	4
O=[N+]([O-])c1cccc(-c2noc(-c3ccco3)n2)c1	3	13	0	-11	-1	0
CCCc1cc(=O)oc2c(C)c(OS(C)(=O)=O)ccc12	16*	9	-1	7	-5	-5
CCc1cc(/C(Cc2ccc3ccccc3n2)=N\O)c(O)cc1O	29*	-15	-1	-3	-7	-2
O=c1c(Cc2ccc(Cl)cc2)c(O)ccn1Cc1cccc(Cl)c1	-7	0	-3	-2	?	5
COc1ccc(/C=C(\NC(=O)c2ccccc2)C(=O)N2CCCCC2)cc1OC	-3	-8	-4	-2	-13	-5
CC(C)CC1NC(=O)N(CC(=O)Nc2ccc(OC(F)F)cc2)C1=O (stereo unspecified)	27*	·	·	·	-9	-1
Cc1ccc(-c2nc3ccc([N+](=O)[O-])cc3[nH]2)cc1	25*	-5	3	-8	3	-3
CSCCC(NC(=O)COc1ccccc1)C(=O)NCc1cccs1 (stereo unspecified)	0	9	6	1	0	0
Cc1cccc(C)c1OCc1cc(C(=O)N2CCN(c3ccc(F)cc3)CC2)no1	-1	8	3	-10	-5	-2
CCOC(=O)[C@@H]1CSCCS(=O)(=O)N1	2	·	·	·	6	-2
O=C(Nc1cccc(C(F)(F)F)c1)C1CC(=O)N(Cc2ccco2)C1 (stereo unspecified)	·	·	·	·	·	2
COc1cccc(C(=O)Nc2ccc(NC(=O)C(C)(C)C)cn2)c1	17*	11	-4	15	-5	-12
Cc1ccc(-n2nc3ccc(NC(=O)c4cccc([N+](=O)[O-])c4C)cc3n2)cc1	17*	1	-1	3	?	-3
COC(=O)Cn1c(=NC(=O)c2cc(-c3cccs3)nc3ccccc23)sc2cc(S(N)(=O)=O)ccc21	16*	-9	2	16	0	·
COC(=O)c1ccc(COC(=O)C(CCSC)NC(=O)COc2ccccc2)cc1 (stereo unspecified)	22*	-1	-1	6	-5	1
CC1(C(=O)NCc2ccc(Cl)cc2)CCN1C(=O)c1cccc(F)c1 (stereo unspecified)	·	·	·	·	·	0
SMILES	GRIN3A LBD mod	ZTA counter	TPT1 inh	EBNA-1 inh	dFosB act	Rpn11 inh
COC(OC)c1ccc(C#N)c(=O)[nH]1	-1	-6	3	2	-11	3
O=C(Nc1ccc(F)cc1)Nc1ccccc1NS(=O)(=O)c1cccs1	30*	-4	6	15	-12	8
Cc1cc(C(=O)NC2CC(C)(C)Cc3c2cnn3-c2cccc(F)c2)n(C)n1 (stereo unspecified)	-1	0	-3	-5	-6	-11
O=C(Nc1cccc(NC(=O)c2nccc3ccccc23)c1)c1ccco1	19*	3	1	-6	-20	-4
Cc1ccc(C(=O)C2=C(O)C(=O)N(c3ncccn3)C2c2ccc(Cl)cc2)o1 (stereo unspecified)	13*	14	0	2	0	10
O=C(Nc1c(-c2ccccc2)[nH][nH]c1=O)c1ccc(Br)cc1	·	·	·	·	·	10
COc1cccc(SCc2noc(C(=O)NCC3CC3)c2C(=O)NCC2CC2)c1	-10	-11	0	5	-6	-9
Cc1cc(O)c(C(C)C)cc1C1(c2cc(C(C)C)c(O)cc2C)OC(=O)c2ccccc21	11*	0	5	-6	-6	5
COCCNC(=S)N(CCc1c(C)[nH]c2ccc(C)cc12)Cc1ccco1	-7	3	2	-4	-12	-1
COc1cccc2sc(NC(=O)c3ccc(Br)s3)nc12	11*	10	-3	-2	4	-8
CCC1CCc2c(sc(NC(=O)c3ccco3)c2C(N)=O)C1 (stereo unspecified)	715*	8	0	0	1	-1
CCOC(=O)c1ccc(-c2c(-c3ccccc3OC)oc3ccccc23)cc1F	1	-1	·	·	6	0
CCCNc1c(NS(=O)(=O)c2cccs2)c(=O)oc2ccccc12	1	1	0	6	1	0
Cc1cccc(S(=O)(=O)NC2CCCCCCC2)c1	-1	7	-3	0	-4	-12
COc1ccc(NC(=O)c2ccc(NC(=O)CN(C)CC(=O)Nc3c(C)cccc3C)cc2)cc1	6	3	0	4	-10	4
O=C(/C=C/c1cc[n+](CC(=O)c2ccc3cccc4c3c2CC4)cc1)c1ccc2cccc3c2c1CC3	2	1	49*	-2	147*	119*
COc1ccc(-n2ncc3c(Nc4cccc(C)c4)ncnc32)cc1	29*	-8	-1	-16	3	-5
Cc1nc2sc(C(c3cccc(F)c3)N3CCC(O)CC3)c(O)n2n1 (stereo unspecified)	10*	-7	-2	-7	-5	5
CCOc1c(Br)cc(Br)cc1/C=C1\SC(N)=NC1=O	0	·	·	·	25*	6
CC(C)CCNC(=O)c1c[nH]c2ccc(S(=O)(=O)N3CCOCC3)cc2c1=O	-2	-1	1	-18	-13	-5
CSC1=N/C(=C\c2ccccc2F)C(=O)S1	16*	7	1	8	-1	-1
CSc1nnc(C)c(/C=C/Nc2ccc(F)cc2F)n1	-2	-1	-1	2	-4	6
c1ccc(Nc2nnc(-c3cccc4ccccc34)o2)cc1	15*	-23	-6	23	·	-2
COC(=O)c1ccccc1NC(=O)COC(=O)/C=C/c1cccs1	11*	·	·	·	-1	3
C=Cc1c(C)c2cc3[nH]c(cc4nc(cc5nc(cc1[nH]2)C(C)=C5CCC(=O)O)C(CCC(=O)O)=C4C)c(C)c3C=C	-1	146*	-4	96*	-12	-17

Bioassay records (PubChem BioAssay)
